A short description of experiment [1]: Nuclear factor erythroid 2-related factor 2/antioxidant responsive element (Nrf2/ARE) small molecule agonists: qHTS cell viability counter screen in human keratinocytes (AID 1919968; active = well fitted cell-killing curve with a large enough effect in the repeat runs; also: nearly all actives have a fitted effect of over 55% in size). The procedure, abridged: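 After a 5 h attachment period, ARE-reporter keratinocytes were dosed with compounds in DMSO and then cultured 23 h at 37 C. Cell viability came from CellTiter-Fluor signal read after a further 1 h.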

Experiment [2] is described as follows: Nuclear factor erythroid 2-related factor 2/antioxidant responsive element (Nrf2/ARE) small molecule agonists: luciferase reporter gene qHTS assay in human keratinocytes (AID 1919969). Also: nearly all actives have a fitted effect of over 35% in size. Also: potency is read from the fitted curve at half-maximal effect.
Experiment [3] is described as follows: G protein-coupled receptor (GPCR) small molecule agonists, calcium flux assay: HEK293 wild type cell line counter screen (AID 1920065). The procedure, abridged: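 Calcium-sensitive dye, loaded 1 h at 37 C into cells cultured 18 h, reports compound-evoked calcium release as fluorescence (Ex/Em 480/540), measured over 3 min. Agonist mode; 15-point titrations, triplicate.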
On the technique in general: A change in cytosolic calcium serves as a functional read-out for many receptors and channels.

A short description of experiment [4]: p53 small molecule agonists, cell-based qHTS assay with human liver microsomes (AID 1963577).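 Also: p53 response element beta-lactamase reporter cells with liver microsomes plus NADPH.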 The procedure, abridged:
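16 h, 37 C exposure of p53RE-bla cells to compounds with human liver microsomes and NADPH (0.5 mg/mL final each); detection via LiveBLAzer mixture, 2 h dark at room temperature.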

Experiment [5] is described as follows: p53 small molecule agonists, cell-based qHTS assay with rat liver microsomes (AID 1963578). The procedure, abridged:
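With rat liver microsomes and NADPH present (0.5 mg/mL final each), p53RE-bla cells are treated with compound for 16 h at 37 C. LiveBLAzer detection mixture is then applied for 2 h at room temperature in the dark.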
A general note: Quantitative high-throughput screening tests each substance at several concentrations.

A short description of experiment [6]: p53 small molecule agonists, cell-based qHTS assay with human liver microsomes: qHTS cell viability counter screen (AID 1963579). Also: nearly all actives have a fitted effect of over 45% in size. The procedure, abridged:
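In this multiplexed counter screen, the reporter plates were subsequently treated with CellTiter-Glo so that cell viability, reflected by luminescence, could be recorded for p53RE-bla cells dosed 16 h with compounds under microsomal activation (HLM and NADPH).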

Experiment [7] is described as follows: p53 small molecule agonists, cell-based qHTS assay with rat liver microsomes: qHTS cell viability counter screen (AID 1963580). Also: nearly all actives have a fitted effect of over 45% in size. The procedure, abridged: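 HCT-116 p53RE-bla, 4,000 cells/well, 5 h pre-incubation; cpd + rat liver microsomes 0.5 mg/mL + NADPH 0.5 mg/mL (final); 16 h, 37 C; CellTiter-Glo, 30 min RT; luminescence.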
Experiment [8] in a line: p53 small molecule agonists, cell-based qHTS assay: qHTS cell viability counter screen (AID 1963581). Also: nearly all actives have a fitted effect of over 45% in size. The procedure, abridged:
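Following 5 h attachment, HCT-116 p53RE-bla cells took up compound for 16 h at 37 C; the reporter was read with B/G FRET substrate (2 h RT), and viability then via CellTiter-Glo ATP luminescence.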

A short description of experiment [9]: p53 small molecule agonists, cell-based qHTS assay (AID 1963582; active = well fitted activation curve with a large enough effect in the signal ratio in the repeat runs, not every such curve was filed as active; the % refers to the signal ratio). The procedure, abridged:
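In this cell-based concentration-response screen, a p53 response element drives beta-lactamase; cells received DMSO-borne compounds after 5 h culture and were incubated a further 16 h before FRET substrate development.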

The target of experiment [10] is 5-hydroxytryptamine receptor 2A (Homo sapiens) (UniProt P28223). In words: 5-hydroxytryptamine receptor 2A (HTR2A) small molecule antagonists, cell-based qHTS assay (AID 1963586). Also: nearly all actives have a fitted effect of over 45% in size. The procedure, abridged:
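Antagonist-mode intracellular calcium assay: DOI (4 nM) added after 5 min compound pre-incubation at room temperature to dye-loaded HTR2A-CHO cells. Fluorescence followed for 3 min, sampled every second.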

The target is the same in experiment [11]. In words: 5-hydroxytryptamine receptor 2A (HTR2A) small molecule agonists, cell-based qHTS assay (AID 1963587). Also: nearly all actives have a fitted effect of over 30% in size. The procedure, abridged: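 Kinetic calcium-flux fluorescence (2 min, 1 sec intervals) after compound addition in agonist mode. HTR2A-CHO cells were cultured 18 h, then dye-loaded 1 h at 37 C.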
Experiment [12] deals with Muscarinic acetylcholine receptor M1 (Homo sapiens) (UniProt P11229). In words: Cholinergic receptor muscarinic 1 (CHRM1) small molecule antagonists, cell-based qHTS assay (AID 1963588). Also: nearly all actives have a fitted effect of over 40% in size. Also: potency is read from the fitted curve at half-maximal effect. The procedure, abridged:
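CHRM1-CHO calcium-flux assay, antagonist mode. Cells were seeded 18 h, dye-loaded 1 h at 37 C and given compound for 5 min at RT, then acetylcholine was added at 50nM. FDSS fluorescence was read 3 min; 15 concentrations, three runs.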

Experiment [13] shares this target. In words: Cholinergic receptor muscarinic 1 (CHRM1) small molecule agonists, cell-based qHTS assay (AID 1963589). Also: nearly all actives have a fitted effect of over 35% in size. The procedure, abridged:
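Measures agonist-induced intracellular calcium rise. Stable human CHRM1 CHO line, 1 h dye load at 37 C, compounds from DMSO, kinetic fluorescence read.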

A short description of experiment [14]: cAMP Responsive Elements (CRE) small molecule agonists, cell-based qHTS assay (AID 1963590). The procedure, abridged:
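A CRE-responsive beta-lactamase reporter in HEK 293T cells was used. Treatment ran 3 h at 37 C; detection used LiveBLAzer B/G FRET substrate for 2 h at room temperature.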

Experiment [15] in a line: cAMP Responsive Elements (CRE) small molecule antagonists, cell-based qHTS assay (AID 1963591; active = well fitted inhibition curve with a large enough effect in the signal ratio in the repeat runs, not every such curve was filed as active; the % refers to the signal ratio). The procedure, abridged:
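HEK293T cells carrying a CRE-driven beta-lactamase reporter receive compound and NKH477 (0.25 uM final) for 3 h. Fluorescence from LiveBLAzer B/G FRET substrate is read after 2 h at room temperature.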

Experiment [16] concerns the target Beta-2 adrenergic receptor (Homo sapiens) (UniProt P07550). The experiment in a line: Adrenergic beta2 receptor (ADRB2) small molecule antagonists, cell-based qHTS assay (AID 1963592). Also: series mostly up to about 92 µM; nearly all actives have a fitted effect of over 50% in size. The procedure, abridged:
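Cells (CHO, stable ADRB2 overexpression) incubated 18-20hr at 37C; compounds added from DMSO; agonist mix (1nM isoproterenol, 100uM IBMX, 25uM Ro-20-1724) added; 0.5hr RT; d2-cAMP and anti-cAMP-cryptate added; 1hr RT; 665/615 nm read.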

For experiment [17] the target is unchanged. The experiment in a line: Adrenergic beta2 receptor (ADRB2) small molecule agonists, cell-based qHTS assay (AID 1963593).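 Also: CHO cells stably overexpressing human ADRB2.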 The procedure, abridged:
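CHO cells stably over-expressing ADRB2 were plated overnight at 37C, then dosed with compounds plus a stimulation mix containing 100uM IBMX and 25uM Ro-20-1724 for 0.5hr at room temperature. cAMP was measured by HTRF competition, 1hr.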

In experiment [18] the target is D(2) dopamine receptor (Homo sapiens) (UniProt P14416). In words: Dopamine D2 receptor (DRD2) small molecule agonists, cell-based qHTS assay (AID 1963594). Also: nearly all actives have a fitted effect of over 35% in size. The procedure, abridged: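 cAMP accumulation in DRD2-HEK293 cells measured by HTRF after 1 h detection; compounds added 10 min before NKH477 (200nM […]) forskolin-analogue stimulation, 30 min at room temperature, with Ro20-1724 present at 0.1 mM final.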
Sequence of D(2) dopamine receptor (Homo sapiens) (P14416 whole entry, looked up): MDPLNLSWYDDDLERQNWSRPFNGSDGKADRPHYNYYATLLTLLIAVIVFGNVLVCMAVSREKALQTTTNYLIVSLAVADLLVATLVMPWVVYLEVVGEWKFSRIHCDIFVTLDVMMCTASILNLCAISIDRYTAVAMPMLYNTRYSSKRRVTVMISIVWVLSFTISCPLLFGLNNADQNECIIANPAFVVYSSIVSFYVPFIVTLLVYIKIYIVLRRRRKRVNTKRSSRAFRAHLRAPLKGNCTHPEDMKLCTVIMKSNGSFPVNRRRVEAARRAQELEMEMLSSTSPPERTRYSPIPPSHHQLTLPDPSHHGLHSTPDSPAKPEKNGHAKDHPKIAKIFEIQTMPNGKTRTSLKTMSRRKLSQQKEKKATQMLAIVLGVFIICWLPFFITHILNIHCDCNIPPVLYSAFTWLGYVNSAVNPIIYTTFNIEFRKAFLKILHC

The target is the same in experiment [19]. In words: Dopamine D2 receptor (DRD2) small molecule antagonists, cell-based qHTS assay (AID 1963595; active = well fitted inhibition curve with a large enough effect in the signal ratio in the repeat runs, with a control signal flat; the % refers to the signal ratio). The procedure, abridged:
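In this cell-based antagonist screen, compounds act for 10 min at room temperature before a 30 min challenge with 12 nM quinpirole and 200 nM NKH477. cAMP is quantified by HTRF competition in DRD2-HEK293 cells containing 0.1 mM Ro20-1724.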

Experiment [20] has as its target Gonadotropin-releasing hormone receptor (Homo sapiens) (UniProt P30968). In words: Human gonadotropin-releasing hormone receptor (GnRHR) small molecule agonists, calcium flux assay in GnRHR-HEK293 cells (AID 1920063). Also: nearly all actives have a fitted effect of over 35% in size. The procedure, abridged: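 We seeded human GnRHR-expressing HEK293 cells for 18 hours, loaded them with calcium dye for an hour at 37 C, added test compounds, and recorded fluorescence intensity kinetically for three minutes.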

Potency data for 7 compounds are collected here from PubChem BioAssay (Tox21).

Values joined by “and” are separate entries in the source; they are usually repeats but may differ in a detail not shown here. Equal entries are not always repeated. Results filed as inconclusive are left out. A structure can be active in one record and inactive in another. Active and inactive are the calls of the source. Unless noted, calls follow the shape of the full dose curve.

Sequence of Beta-2 adrenergic receptor (Homo sapiens) (P07550 whole entry, looked up): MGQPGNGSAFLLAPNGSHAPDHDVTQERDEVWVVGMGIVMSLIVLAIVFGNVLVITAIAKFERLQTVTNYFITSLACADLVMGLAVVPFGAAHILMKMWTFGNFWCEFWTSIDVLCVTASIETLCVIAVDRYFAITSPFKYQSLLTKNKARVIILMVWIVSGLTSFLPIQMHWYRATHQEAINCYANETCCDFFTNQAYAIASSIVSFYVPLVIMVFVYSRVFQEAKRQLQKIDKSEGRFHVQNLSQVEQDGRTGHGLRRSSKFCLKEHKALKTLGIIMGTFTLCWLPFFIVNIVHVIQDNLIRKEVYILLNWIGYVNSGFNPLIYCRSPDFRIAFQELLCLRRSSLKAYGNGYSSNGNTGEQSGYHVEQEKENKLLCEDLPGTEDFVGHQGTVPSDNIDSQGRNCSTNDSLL
Sequence of 5-hydroxytryptamine receptor 2A (Homo sapiens) (P28223 whole entry, looked up): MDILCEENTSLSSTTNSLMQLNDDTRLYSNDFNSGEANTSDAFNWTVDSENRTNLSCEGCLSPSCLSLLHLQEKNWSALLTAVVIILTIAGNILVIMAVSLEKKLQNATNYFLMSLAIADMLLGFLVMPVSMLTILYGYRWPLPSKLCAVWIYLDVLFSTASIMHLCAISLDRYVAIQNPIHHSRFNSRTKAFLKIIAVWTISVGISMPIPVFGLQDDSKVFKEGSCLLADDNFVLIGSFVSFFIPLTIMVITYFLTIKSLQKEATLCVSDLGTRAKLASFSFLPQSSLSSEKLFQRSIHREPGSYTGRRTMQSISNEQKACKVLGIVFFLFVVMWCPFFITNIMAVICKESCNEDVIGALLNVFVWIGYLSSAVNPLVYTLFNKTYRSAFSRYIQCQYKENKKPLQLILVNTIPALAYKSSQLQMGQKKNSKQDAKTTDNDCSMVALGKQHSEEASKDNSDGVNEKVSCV
Sequence of Muscarinic acetylcholine receptor M1 (Homo sapiens) (P11229 whole entry, looked up): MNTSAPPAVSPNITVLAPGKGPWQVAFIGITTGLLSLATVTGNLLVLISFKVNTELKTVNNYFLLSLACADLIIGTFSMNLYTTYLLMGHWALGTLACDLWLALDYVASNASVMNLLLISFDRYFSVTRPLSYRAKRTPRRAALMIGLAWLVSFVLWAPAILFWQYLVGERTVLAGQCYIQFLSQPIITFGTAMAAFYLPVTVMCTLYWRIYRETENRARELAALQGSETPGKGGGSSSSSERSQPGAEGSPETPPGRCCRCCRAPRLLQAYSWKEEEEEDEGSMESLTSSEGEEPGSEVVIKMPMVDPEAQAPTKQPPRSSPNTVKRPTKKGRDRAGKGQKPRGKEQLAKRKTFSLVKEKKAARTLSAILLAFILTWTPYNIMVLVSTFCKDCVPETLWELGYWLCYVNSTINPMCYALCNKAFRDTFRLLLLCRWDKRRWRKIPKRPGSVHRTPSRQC
Sequence of Gonadotropin-releasing hormone receptor (Homo sapiens) (P30968 whole entry, looked up): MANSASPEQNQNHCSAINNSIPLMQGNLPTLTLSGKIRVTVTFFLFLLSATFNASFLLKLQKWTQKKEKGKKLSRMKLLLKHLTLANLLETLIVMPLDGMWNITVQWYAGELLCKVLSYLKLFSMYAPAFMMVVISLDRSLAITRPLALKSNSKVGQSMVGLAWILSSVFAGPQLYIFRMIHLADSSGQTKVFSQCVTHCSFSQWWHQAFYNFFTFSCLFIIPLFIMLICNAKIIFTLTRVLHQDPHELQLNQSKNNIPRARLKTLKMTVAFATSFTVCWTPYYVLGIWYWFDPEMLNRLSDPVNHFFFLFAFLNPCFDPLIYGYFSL

Turning to `CC1CCC(C(C)(C)O)CC1` (stereo not given), the Potency entry in experiment [1], in [2], in [3], in [4], in experiment [5] and in [6] was “inactive” each time. Besides, the Potency result in experiment [7], in [8], in experiment [9], in [10], in [11] and in [12] was “inactive” in each case. Further, the Potency result in experiment [13], in [14], in experiment [15], in experiment [16], in [17] and in experiment [18] was “inactive” throughout. The Potency result in experiment [19] is “inactive”.

Regarding `c1ccc2c(c1)CCC2`, the Potency entry in [1], in [20], in [4], in experiment [5], in [6] and in [7] was “inactive” each time. The Potency result in experiment [8], in [9], in experiment [10], in [11], in experiment [12] and in experiment [13] was “inactive” in each case. The Potency entry in experiment [14], in [15], in experiment [16], in [17], in [18] and in experiment [19] was “inactive” throughout. Also, the Potency in experiment [2] is 13.7 µM (active).

Consider `CN1C(=O)CC(C)(c2ccccc2)C1=O` (stereo not given), for which the Potency entry in experiment [1], in [2], in experiment [3], in experiment [4], in [5] and in experiment [6] was “inactive” in each case. Also, the Potency result in experiment [7], in [8], in [9], in experiment [10], in experiment [11] and in experiment [12] was “inactive” each time. Also, the Potency entry in [13], in experiment [14], in [15], in [16], in experiment [17] and in [18] was “inactive” each time. The Potency entry in [19] is “inactive”.

For `CCCCCCCCOC(=O)CCCCCCCCC(=O)OCCCCCCCC`, the Potency entry in experiment [1], in experiment [2], in experiment [3], in experiment [4], in [5] and in [6] was “inactive” in each case. Moreover, the Potency entry in experiment [7], in experiment [8], in experiment [9], in experiment [10], in [11] and in experiment [12] was “inactive” throughout. Moreover, the Potency entry in experiment [13], in experiment [14], in [15], in experiment [16], in experiment [17] and in experiment [18] was “inactive” each time. Besides, in [19], the Potency entry was “inactive”.

Take `CCCOCCO`: the Potency entry in experiment [1], in [2], in [3], in [4], in [5] and in experiment [6] was “inactive” throughout. Also, the Potency result in experiment [7], in [8], in experiment [9], in experiment [10], in [11] and in experiment [13] was “inactive” each time. The Potency result in experiment [14], in experiment [15], in [16], in [17] and in experiment [19] was “inactive” throughout. In experiment [12], the Potency entry was “inactive and 12.5 nM (active)”.

Consider `Cc1cc(O)cc2c1O[C@](C)(CCC[C@H](C)CCC[C@H](C)CCCC(C)C)CC2`, for which the Potency entry in [1], in [2], in experiment [3], in [4], in experiment [5] and in [6] was “inactive” throughout. For the same compound, the Potency result in [7], in [8], in experiment [9], in experiment [10], in experiment [11] and in experiment [12] was “inactive” in each case. The Potency entry in experiment [13], in [14], in experiment [15], in experiment [16] and in experiment [18] was “inactive” each time.

`O=C(c1ccccc1O)c1ccccc1O`: the Potency entry in experiment [1], in experiment [2], in [20], in [4], in experiment [5] and in experiment [6] was “inactive” each time. For the same compound, the Potency entry in experiment [7], in experiment [8], in [9], in experiment [10], in [11] and in [12] was “inactive” throughout. The Potency entry in experiment [13], in experiment [14], in [15], in experiment [16], in experiment [17] and in experiment [18] was “inactive” each time. The Potency entry in experiment [19] was “inactive”.
